{"source": "PubChem BioAssay (Tox21)", "note": "Inconclusive results are not listed. Activity calls are given as the source filed them. Calls come from the whole dose curve; as a rule, active = well fitted cell-killing curve with a large enough effect in the repeat runs; inconclusive = weak or mixed curves; inactive = flat fitted curve, though single readings scatter. % is set by controls: 0 for no effect and ±100 for the full control effect; potency is the fitted concentration of half-maximal effect.", "data": [{"assay": "qHTS assay to identify small molecule antagonists of the estrogen receptor beta (ER-beta) signaling pathway - cell viability counter screen (AID 1259382); note: nearly all actives have a fitted effect of over 55% in size", "conditions": "ER-beta-UAS-bla HEK293T viability, CellTiter-Glo luminescence, 16 h; series mostly up to 92.4 µM; activity change, negative = cytotoxicity: at the top concentration", "from_the_text": "U.S. Tox21 Program National Center for Advancing Translational Sciences [NCATS] NIH Chemical Genomics Center [NCGC] U.S. Environmental Protection Agency [EPA] National Institutes of Environmental Health Sciences [NIEHS] National Toxicology Program [NTP] U.S. Food and Drug Administration [FDA] Tox21 Assay Overview: Estrogen receptor (ER), a nuclear hormone receptor, plays an important role in development, metabolic homeostasis and reproduction. Two subtypes of ER, ER-alpha and ER-beta, have similar expression patterns with some uniqueness in both types. Endocrine disrupting chemicals (EDCs) and their interactions with steroid hormone receptors like ER causes disruption of normal endocrine function. To identify the compounds that inhibit ER signaling, an ER-beta-UAS-bla GripTite cell line (Life Technologies, Madison, WI, USA) containing a beta-lactamase reporter gene under the control of an UAS response element was used to screen Tox21 10K compound library. The cytotoxicity of the Tox21 compound library against the ER-beta-bla cell line was tested in parallel by measuring the cell viability using CellTiter-Glo assay in the same wells.\nTox21 Assay Protocol Summary: ER-beta-UAS-bla HEK293T cells were dispensed at 2,000 cells/4 uL of assay medium containing 2% charcoal stripped FBS per well into black wall/clear-bottom 1536-well plates using a Multidrop Combi (ThermoFisher Scientific, Waltham, MA) dispenser. After the assay plates were incubated at a 37C and 5% CO2 for 6 hr, 23 nL of compounds dissolved in DMSO, positive controls or DMSO only was transferred to the assay plate by a Pintool station (Kalypsys, San Diego, CA), followed by addition of 1 uL (1nM as final concentration) of 17-beta-estradiol (E2) in assay medium using a Flying Reagent Dispenser (FRD, Aurora Discovery, San Diego, CA). The plates were incubated at 37C and 5% CO2 for 16 hr. Then 1 uL of LiveBLAzer B/G FRET substrate was added using a Flying Reagent Dispenser, the plates were incubated at room temperature for 2 hours, and fluorescence intensity was measured by an Envision plate reader (PerkinElmer, Shelton, CT). For cell viability readout that measures cytotoxicity, 4 uL/well of CellTiter-Glo reagent was added into the assay plates using a FRD. After 30 min incubation at room temperature, the luminescence intensity in the plates was measured using a ViewLux (PerkinElmer) plate reader.", "values": [{"smiles": "C[C@H](CN1CCCC1)C(=O)c1ccc(C(F)(F)F)cc1", "activity change, negative = cytotoxicity": "-3.38% [at 42.5 µM] (inactive)"}, {"smiles": "Clc1nc2ccccc2nc1Cl", "activity change, negative = cytotoxicity": "6.93% (inactive)"}, {"smiles": "C=CC(=O)NC(C)(C)C", "activity change, negative = cytotoxicity": "1.16% (inactive)"}, {"smiles": "CC1(C)[C@@H]2CC[C@]3(C2)[C@@H]1C(=O)CCC3(C)C", "activity change, negative = cytotoxicity": "-0.959% (inactive)"}, {"smiles": "COC(=O)Cc1cccc2ccccc12", "activity change, negative = cytotoxicity": "-1.12% (inactive)"}, {"smiles": "CCCc1ccc(OC)cc1", "activity change, negative = cytotoxicity": "-0.569% (inactive)"}, {"smiles": "CC(C)(O)C(=O)O", "activity change, negative = cytotoxicity": "0.0721% (inactive)"}, {"smiles": "CC(=O)c1cccnc1", "activity change, negative = cytotoxicity": "8.17% (inactive)"}, {"smiles": "CC(=O)Nc1cccc(N)c1", "activity change, negative = cytotoxicity": "-0.676% (inactive)"}, {"smiles": "C1=COCCC1", "activity change, negative = cytotoxicity": "7.81% (inactive)"}, {"smiles": "CCN(CCCCOC(=O)c1ccc(OC)c(OC)c1)C(C)Cc1ccc(OC)cc1", "note": "(stereo not given)", "activity change, negative = cytotoxicity": "-16% [at 42.5 µM] (inactive)"}, {"smiles": "CC(=O)Nc1ccccc1O", "activity change, negative = cytotoxicity": "-7.27% (inactive)"}, {"smiles": "CCOC(OCC)OCC", "activity change, negative = cytotoxicity": "0.445% (inactive)"}, {"smiles": "O=[N+]([O-])c1ccc(Cl)cc1Cl", "activity change, negative = cytotoxicity": "7.1% (inactive)"}, {"smiles": "Cc1ccc2ccccc2c1[N+](=O)[O-]", "activity change, negative = cytotoxicity": "1.29% (inactive)"}, {"smiles": "Cc1ccc2c(Cl)cc(Cl)c(O)c2n1", "activity change, negative = cytotoxicity": "1.49% [at 42.5 µM] (inactive)"}, {"smiles": "O=C(O)CCc1nc2ccccc2[nH]1", "activity change, negative = cytotoxicity": "22.1% [at 42.5 µM] (inactive)"}, {"smiles": "CC1=C(C)C(=O)C(CCCCC#CCCCC#CCO)=C(C)C1=O", "Potency": "26.6 µM (active)"}, {"smiles": "CCCCCCCCC(=O)OCC(C)OC(=O)CCCCCCCC", "note": "(stereo not given)", "activity change, negative = cytotoxicity": "-5.51% (inactive)"}, {"smiles": "O=C(NC1CCN(CCc2c[nH]c3ccccc23)CC1)c1ccccc1", "activity change, negative = cytotoxicity": "-16.9% [at 42.5 µM] (inactive)"}, {"smiles": "O=C(N[C@@H](Cc1ccccc1)[C@@H](O)C(=O)N1C[C@@H](O)[C@@H](O)C1)c1cc2cc(Cl)ccc2[nH]1", "activity change, negative = cytotoxicity": "-19.4% (inactive)"}, {"smiles": "CCOc1ccc(NC(C)=O)cc1N", "activity change, negative = cytotoxicity": "1.97% (inactive)"}, {"smiles": "Cc1nc(C)c(C)nc1C", "activity change, negative = cytotoxicity": "-24.8% (inactive)"}, {"smiles": "Cc1ccc(NC(=O)c2ccc(CN3CCN(C)CC3)cc2)cc1Nc1nccc(-c2cccnc2)n1", "activity change, negative = cytotoxicity": "2.65% [at 42.5 µM] (inactive)"}, {"smiles": "CC1=C(C)C(=O)C(C(CCCCCC(=O)O)c2ccccc2)=C(C)C1=O", "note": "(stereo not given)", "activity change, negative = cytotoxicity": "-18.2% [at 42.5 µM] (inactive)"}, {"smiles": "Nc1ccc(-c2ccc(F)cc2)cc1", "activity change, negative = cytotoxicity": "-0.517% (inactive)"}, {"smiles": "CC(CN=Cc1ccccc1O)N=Cc1ccccc1O", "note": "(stereo not given)", "activity change, negative = cytotoxicity": "0.943% (inactive)"}, {"smiles": "[O-][n+]1ccc(Cl)cc1", "activity change, negative = cytotoxicity": "6.3% (inactive)"}, {"smiles": "CCCC(=O)OCCC(C)C", "activity change, negative = cytotoxicity": "-6.54% (inactive)"}, {"smiles": "O=C(O)CNc1ccccc1", "activity change, negative = cytotoxicity": "-0.508% (inactive)"}, {"smiles": "c1ccc(CCNc2nc(-c3ccccc3)cs2)cc1", "activity change, negative = cytotoxicity": "-16.7% [at 42.5 µM] (inactive)"}, {"smiles": "CCc1c(C)[nH]c2c1C(=O)C(CN1CCOCC1)CC2", "note": "(stereo not given)", "activity change, negative = cytotoxicity": "0.21% [at 42.5 µM] (inactive)"}, {"smiles": "Cc1ccc(S(=O)(=O)NC(=O)NC2CCCC2)cc1", "activity change, negative = cytotoxicity": "-1.93% [at 42.5 µM] (inactive)"}, {"smiles": "O=C1c2ccccc2C(=O)C1c1ccc2ccccc2n1", "activity change, negative = cytotoxicity": "0.137% [at 42.5 µM] (inactive)"}, {"smiles": "C/C(=C(\\CCO)SS/C(CCO)=C(\\C)N(C=O)Cc1cnc(C)nc1N)N(C=O)Cc1cnc(C)nc1N", "activity change, negative = cytotoxicity": "4.69% [at 42.5 µM] (inactive)"}, {"smiles": "Nc1ccccc1Nc1ccccc1", "activity change, negative = cytotoxicity": "-3.8% (inactive)"}, {"smiles": "CC(=O)S[C@H](C(=O)N[C@H]1Cc2ccccc2[C@H]2CCC[C@@H](C(=O)O)N2C1=O)C(C)C", "activity change, negative = cytotoxicity": "7.19% (inactive)"}, {"smiles": "Cc1ccccc1CCO", "activity change, negative = cytotoxicity": "2.21% (inactive)"}, {"smiles": "CCc1cnc(C(=O)O)c(C(=O)O)c1", "activity change, negative = cytotoxicity": "4.3% (inactive)"}, {"smiles": "CCC(C)C1N=C(C)C(C)S1", "note": "(stereo not given)", "activity change, negative = cytotoxicity": "2.5% (inactive)"}]}]}
